From PubChem BioAssay (Tox21)
Unmarked numbers belong to inactive results. The source made the active and inactive calls. Calls come from the whole dose curve; as a rule, active = well fitted curve in the direction sought with a large enough effect in the repeat runs; inconclusive = weak or mixed curves; inactive = flat fitted curve, though single readings scatter.

Assay: qHTS assay to test for compound auto fluorescence at 590 nm (red) in HEK293 cell free culture (AID 720683)
Conditions: cell-free medium autofluorescence, Ex540/Em590 red; series mostly up to 91.3 µM; fluorescence, % of fluorescent control: at the top concentration
In short: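 Tox21 10K library compounds were pinned into cell-free DMEM with 10% FBS and fluorescence was read at excitation 540 nm. Activity is expressed as Rose Bengal sodium equivalency.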
% is set by controls: 0 for no effect and ±100 for the full control effect.

| Compound | fluorescence, % of fluorescent control | outcome |
| --- | --- | --- |
| CCCCS | -0.0441% [at 95.7 µM] | – |
| CCNC(=O)C(C)OC(=O)Nc1ccccc1 (centres undefined) | 0.032% | – |
| CC(C)(Sc1cc(C(C)(C)C)c(O)c(C(C)(C)C)c1)Sc1cc(C(C)(C)C)c(O)c(C(C)(C)C)c1 | -0.146% [at 18.6 µM] | – |
| O=C(O)CCC(=O)Nc1ccc(S(=O)(=O)Nc2nccs2)cc1 | 0.0244% [at 18.6 µM] | – |
| CCCCC(CC)CCC(CC(C)C)OS(=O)(=O)O (centres undefined) | – | inactive |
| Cc1ccccc1C#N | -0.245% | – |
| COC(=O)c1ccccc1Cl | 0.0093% | – |
| Cc1ccc2cccnc2c1 | 0.115% | – |
| Cc1cc(N)no1 | -0.0246% [at 95.7 µM] | – |
| CN(C)CCC[C@@]1(c2ccc(F)cc2)OCc2cc(C#N)ccc21 | -0.119% [at 46 µM] | – |
| CCN(CC)CC | 0.338% [at 95.7 µM] | – |
| C=C(C)C(=O)OCCOC1CC2CC1C1C=CCC21 (centres undefined) | -0.0024% [at 95.7 µM] | – |
| O=C(O)CCCCCCCCCC(=O)O | -0.441% | – |
| CC(O)CCCCn1c(=O)c2c(ncn2C)n(C)c1=O (centres undefined) | -0.122% [at 46 µM] | – |
| C=CC(=O)CC | 0.015% [at 95.7 µM] | – |
| CCCCCC(=O)CC | -0.043% [at 95.7 µM] | – |
| C/C=C(\C)C=O | 0.146% | – |
| NC[C@H]1O[C@H](O[C@H]2[C@H](O)[C@@H](O[C@H]3O[C@H](CO)[C@@H](O)[C@H](N)[C@H]3O)[C@H](N)C[C@@H]2N)[C@H](N)[C@@H](O)[C@@H]1O | – | inactive |
| Cc1ccc(NC(N)=O)cc1 | 0.0861% | – |
| CC(C)(O)CCCC1=CCC(C=O)CC1 (centres undefined) | 0.0616% [at 95.7 µM] | – |
| CCCC(=O)OC | -0.0599% | – |
| CCCCCCCCCCCCCCCC(=O)OC | -0.033% [at 18.6 µM] | – |
| CCCCCCCCCCCCCCCCN(C)C | 0.0064% [at 3.72 µM] | – |
| Cc1cc(C)c(C)c(C)c1 | -0.0283% | – |
| O=C(O)COc1ccc2ccccc2c1 | 0.0156% | – |
| CN1C(CCl)Nc2cc(Cl)c(S(N)(=O)=O)cc2S1(=O)=O (centres undefined) | 0.118% [at 46 µM] | – |
| CC(C)(C)C(=O)CC(=O)C(C)(C)C | 0.0119% [at 95.7 µM] | – |

Assay: qHTS assay to test for compound auto fluorescence at 590 nm (red) in HepG2 cell free culture (AID 720684)
Conditions: cell-free medium autofluorescence, red 540/590 nm; series mostly up to 91.3 µM; fluorescence, % of Rose Bengal: at the top concentration
In short: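 Measured in medium alone (MEM containing 10% FBS) following pintool addition of compound; emission at 590 nm with 540 nm excitation, referenced to Rose Bengal sodium.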

| Compound | fluorescence, % of Rose Bengal | outcome |
| --- | --- | --- |
| CCCCS | -0.198% [at 95.7 µM] | – |
| CCNC(=O)C(C)OC(=O)Nc1ccccc1 (centres undefined) | 0.0681% | – |
| CC(C)(Sc1cc(C(C)(C)C)c(O)c(C(C)(C)C)c1)Sc1cc(C(C)(C)C)c(O)c(C(C)(C)C)c1 | -0.645% [at 18.6 µM] | – |
| O=C(O)CCC(=O)Nc1ccc(S(=O)(=O)Nc2nccs2)cc1 | 0.477% [at 18.6 µM] | – |
| CCCCC(CC)CCC(CC(C)C)OS(=O)(=O)O (centres undefined) | – | inactive |
| Cc1ccccc1C#N | -0.372% | – |
| COC(=O)c1ccccc1Cl | -0.0158% | – |
| Cc1ccc2cccnc2c1 | 0.064% | – |
| Cc1cc(N)no1 | 0.038% [at 95.7 µM] | – |
| CN(C)CCC[C@@]1(c2ccc(F)cc2)OCc2cc(C#N)ccc21 | 0.395% [at 46 µM] | – |
| CCN(CC)CC | 0.0595% [at 95.7 µM] | – |
| C=C(C)C(=O)OCCOC1CC2CC1C1C=CCC21 (centres undefined) | -0.024% [at 95.7 µM] | – |
| O=C(O)CCCCCCCCCC(=O)O | -0.033% | – |
| CC(O)CCCCn1c(=O)c2c(ncn2C)n(C)c1=O (centres undefined) | 0.0355% [at 46 µM] | – |
| C=CC(=O)CC | 0.0465% [at 95.7 µM] | – |
| CCOCCOCCOC(C)=O | 0.0322% [at 95.7 µM] | – |
| CCCCCC(=O)CC | 0.131% [at 95.7 µM] | – |
| C/C=C(\C)C=O | 0.0062% | – |

| Compound | fluorescence, % of Rose Bengal | outcome |
| --- | --- | --- |
| NC[C@H]1O[C@H](O[C@H]2[C@H](O)[C@@H](O[C@H]3O[C@H](CO)[C@@H](O)[C@H](N)[C@H]3O)[C@H](N)C[C@@H]2N)[C@H](N)[C@@H](O)[C@@H]1O | – | inactive |
| Cc1ccc(NC(N)=O)cc1 | 0.0099% | – |
| CC(C)(O)CCCC1=CCC(C=O)CC1 (centres undefined) | 0.237% [at 95.7 µM] | – |
| CCCC(=O)OC | 0.0124% | – |
| CCc1ccc(CC)cc1 | 0.0173% | – |
| CCCCCCCCCCCCCCCC(=O)OC | 0.0231% [at 18.6 µM] | – |
| O=S(=O)(O)CC(O)CCl (centres undefined) | 0.15% | – |
| CC[N+](C)(CC)CC | -0.0851% | – |
| CCCCCCCCCCCCCCCCN(C)C | -0.0248% [at 3.72 µM] | – |
| Cc1cc(C)c(C)c(C)c1 | 0.175% | – |
| O=C(O)COc1ccc2ccccc2c1 | -0.509% | – |
| Cc1ccc(O)c([N+](=O)[O-])c1 | -0.731% [at 95.7 µM] | – |
| Cc1ccc(N)nc1 | -0.0824% | – |
| CCCC(C)C(O)CC (centres undefined) | -0.0239% | – |
| N=C(N)N | 0.376% [at 46 µM] | – |
| CN1C(CCl)Nc2cc(Cl)c(S(N)(=O)=O)cc2S1(=O)=O (centres undefined) | 0.0446% [at 46 µM] | – |
| CC(C)(C)C(=O)CC(=O)C(C)(C)C | 0.0152% [at 95.7 µM] | – |

Assay: qHTS assay to test for compound auto fluorescence at 460 nm (blue) in HepG2 cell free culture (AID 720685)
Conditions: Cell-free culture medium, blue autofluorescence 405/460 nm; series mostly up to 91.3 µM; fluorescence, % of fluorescent control: at the top concentration
In short: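 Compound (23 nL) or DMSO pinned into cell-free MEM with 10% FBS; blue fluorescence read at 405/460 nm excitation/emission, expressed as auto-fluorescence equivalency to triamterene.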

| Compound | fluorescence, % of fluorescent control | outcome |
| --- | --- | --- |
| CCCCS | 0.0341% [at 95.7 µM] | – |
| CCNC(=O)C(C)OC(=O)Nc1ccccc1 (centres undefined) | -0.0721% | – |
| CC(C)(Sc1cc(C(C)(C)C)c(O)c(C(C)(C)C)c1)Sc1cc(C(C)(C)C)c(O)c(C(C)(C)C)c1 | -0.0941% [at 18.6 µM] | – |
| CCCCC(CC)CCC(CC(C)C)OS(=O)(=O)O (centres undefined) | – | inactive |
| Cc1ccccc1C#N | -0.0464% | – |
| COC(=O)c1ccccc1Cl | 0.0577% | – |
| Cc1ccc2cccnc2c1 | -0.0793% | – |
| Cc1cc(N)no1 | -0.0187% [at 95.7 µM] | – |
| O=C(O)CCCCCCCCCC(=O)O | -0.147% | – |
| CC(O)CCCCn1c(=O)c2c(ncn2C)n(C)c1=O (centres undefined) | -0.0135% [at 46 µM] | – |
| CCOCCOCCOC(C)=O | 0.135% [at 95.7 µM] | – |
| CCCCCC(=O)CC | -0.122% [at 95.7 µM] | – |
| C/C=C(\C)C=O | 0.142% | – |
| NC[C@H]1O[C@H](O[C@H]2[C@H](O)[C@@H](O[C@H]3O[C@H](CO)[C@@H](O)[C@H](N)[C@H]3O)[C@H](N)C[C@@H]2N)[C@H](N)[C@@H](O)[C@@H]1O | – | inactive |
| Cc1ccc(NC(N)=O)cc1 | 0.0623% | – |
| CC(C)(O)CCCC1=CCC(C=O)CC1 (centres undefined) | 0.113% [at 95.7 µM] | – |
| CCCC(=O)OC | -0.0115% | – |
| CCCCCCCCCCCCCCCC(=O)OC | -0.0427% [at 18.6 µM] | – |
| O=S(=O)(O)CC(O)CCl (centres undefined) | 0.043% | – |
| CC[N+](C)(CC)CC | -0.0035% | – |
| CCCCCCCCCCCCCCCCN(C)C | -0.0345% [at 3.72 µM] | – |
| Cc1cc(C)c(C)c(C)c1 | -0.0756% | – |
| Cc1ccc(N)nc1 | 0.0055% | – |
| CCCC(C)C(O)CC (centres undefined) | 0.0021% | – |
| N=C(N)N | -0.0577% [at 46 µM] | – |
| CN1C(CCl)Nc2cc(Cl)c(S(N)(=O)=O)cc2S1(=O)=O (centres undefined) | 0.0185% [at 46 µM] | – |
| CC(C)(C)C(=O)CC(=O)C(C)(C)C | 0.0259% [at 95.7 µM] | – |
